In PubChem BioAssay AID651650 (Sanford-Burnham Center for Chemical Genomics, 2012):

Biological target: Neuropilin-1 (Homo sapiens) (UniProt O14786)
Experiment: NRP-1 b1b2 CendR peptide binding inhibitors, dose response, biochemical, FP and AlphaScreen panel (AID 651650)
Settings: NRP-1 b1b2 / RPARPAR peptide binding, FP or AlphaScreen; run 1, at 100 µM (top of the series)

Neuropilin-1 (Homo sapiens), sequence (O14786 whole entry, looked up): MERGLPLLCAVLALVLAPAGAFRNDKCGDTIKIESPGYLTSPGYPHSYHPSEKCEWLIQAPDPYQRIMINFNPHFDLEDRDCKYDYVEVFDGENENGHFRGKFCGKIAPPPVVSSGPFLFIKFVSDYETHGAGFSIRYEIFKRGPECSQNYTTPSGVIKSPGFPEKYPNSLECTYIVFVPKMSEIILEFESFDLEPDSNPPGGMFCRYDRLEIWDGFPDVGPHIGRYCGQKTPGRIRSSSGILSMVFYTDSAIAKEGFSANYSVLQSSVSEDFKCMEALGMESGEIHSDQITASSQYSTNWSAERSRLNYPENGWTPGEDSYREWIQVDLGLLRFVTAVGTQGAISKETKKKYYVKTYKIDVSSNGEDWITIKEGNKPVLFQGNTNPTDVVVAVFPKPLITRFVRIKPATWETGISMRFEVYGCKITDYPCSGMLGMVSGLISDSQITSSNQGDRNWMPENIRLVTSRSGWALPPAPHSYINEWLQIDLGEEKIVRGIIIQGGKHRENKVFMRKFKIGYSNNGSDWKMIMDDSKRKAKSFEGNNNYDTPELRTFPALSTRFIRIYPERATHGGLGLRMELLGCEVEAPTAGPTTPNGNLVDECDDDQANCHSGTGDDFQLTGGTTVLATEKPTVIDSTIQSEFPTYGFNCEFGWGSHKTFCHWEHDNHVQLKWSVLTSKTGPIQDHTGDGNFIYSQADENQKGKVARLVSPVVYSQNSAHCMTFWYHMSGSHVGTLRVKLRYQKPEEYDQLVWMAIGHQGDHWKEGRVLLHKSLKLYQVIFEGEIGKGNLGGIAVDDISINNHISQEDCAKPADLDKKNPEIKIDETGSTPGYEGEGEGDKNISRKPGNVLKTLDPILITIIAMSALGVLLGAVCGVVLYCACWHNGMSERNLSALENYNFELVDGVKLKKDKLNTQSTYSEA

| Compound | inhibition [%] |
| --- | --- |
| Cc1ccccc1/C=C/c1nc2ccccc2c(=O)n1CCc1ccccc1 | 34.1 |
| Cn1c(=O)c2c(ncn2CC(COCc2ccccc2)OCc2ccccc2)n(C)c1=O (stereo not drawn) | 54.8 |
| COc1ccc(Cn2c3ccc(OC)cc3c3nc4ccccc4nc32)cc1 | 78.8 |
| COC(=O)c1cccc(NC(=S)NCCC2=CCCCC2)c1 | 4.3 |
| CCn1ncc(Br)c1C(=O)N(C)C12CC3CC(CC(C3)C1)C2 | 41.8 |
| CC(=O)Nc1ccccc1OCC(=O)N(Cc1ccccc1)C(C)C | 18.2 |
| OCCNc1ncnc2ccc(Br)cc12 | 66.8 |
| Oc1ccccc1-c1ccn[nH]1 | 32 |
| CCCc1c(O)c2ccccc2[nH]c1=O | 5.68 |
| CCOC(=O)N1CCN(C(=O)c2cc3n(n2)C(C(F)(F)F)CC(c2ccc4c(c2)OCO4)N3)CC1 (stereo not drawn) | 30.7 |
| Cc1ccc(S(=O)(=O)NCC(=O)N(c2ccccc2)C(C(=O)NCc2ccccc2)c2ccco2)cc1 (stereo not drawn) | -4.65 |
| Cc1ccc(Nc2c(-c3ccccc3O)nc3ncccn23)cc1 | 19.2 |
| COc1ccc(NC(=O)C(C)Sc2ccccc2)cc1 (stereo not drawn) | 13.5 |
| Cc1cccc(C)c1Nc1nnc(SCC(=O)Nc2cc(S(=O)(=O)N3CCCCC3)ccc2Cl)s1 | -15.9 |
| CCN(c1ccccc1)S(=O)(=O)c1ccc(C(=O)N(CCCN(C)C)c2nc3cc4c(cc3s2)OCO4)cc1 | 72.6 |
| COc1ccc(NC(=O)CN(C)CC(=O)Nc2cccc(F)c2)cc1Cl | 71.1 |
| COc1ccc(-c2csc(NCCc3nc4cc(C(=O)NCCCO)ccc4n3Cc3ccc(C)cc3)n2)cc1 | 90.9 |
| CCc1ccc(OC(=O)CN2C(=O)c3ccccc3C2=O)cc1 | 76.9 |
